# aSyn rescue: inhibitors of alpha-synuclein toxicity in yeast; Yeast expressing alpha-synuclein, growth rescue, BacTiter-Glo, 24 h; Potency, µM (doses to about 46.1 µM), inactives show top-dose growth rescue (activation), actives largely listed as activators; hit rate 0.14% among 370,000; also: % of control where 0% means no effect; nearly all actives have a fitted effect of over 65% in size
#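 Readout is rescue of growth in alpha-synuclein-expressing yeast, so inhibitors of toxicity appear as activators. Growth after 24 hr at 30 deg C in galactose medium is quantified by luminescence.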
# FUS yeast rescue: suppressors of FUS proteinopathy in yeast | Potency, µM (series often up to 76.6 µM), most hits filed as activators | hit rate 0.24% among 390,000 | S. cerevisiae FUS-expressing, growth rescue, OD600, 24 h | AID 1347120;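 also: plate controls were DMSO vehicle for no effect and reference control for full effect; nearly all actives have a fitted effect of over 55% in size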
#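 Absorbance at 600 nm, taken 24hr after compound addition, measured rescue of FUS-yeast growth at 30C. Induction used 2% galactose with seeding at OD 0.005. Controls: CP55940 from 92uM final, DMSO only.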
# Abeta yeast res: A-beta toxicity reversal in yeast; hit rate 0.063% among 410,000; AID 1347071; Potency, µM (doses to about 46.1 µM), hits mostly activators; yeast expressing A-beta42, growth rescue, OD600, 48 h; response scale: 0% DMSO, 100% iron-clioquinol control; also: nearly all actives have a fitted effect of over 55% in size
#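 Yeast growth medium received pinned compounds, then yeast cells expressing toxic A-beta were added; plates incubated at 30 C for 48 hr. Growth read as absorbance at 600 nm, normalized to DMSO and equimolar FeCl3 plus clioquinol controls.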
# TDP-43 yeast inh: inhibitors of TDP-43 toxicity in yeast; hit rate 1.8% among 410,000; TDP-43 expressing yeast growth rescue, BacTiter-Glo, 24 h; Potency, µM (highest dose often 46.1 µM), for the others: at the top dose growth rescue (activation), actives largely listed as activators; also: % of control where 0% means no effect; nearly all actives have a fitted effect of over 50% in size
#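 In this qHTS, compounds that restore growth of yeast expressing TDP-43 appear as activators. Cells (OD600=0.02, galactose medium, raffinose-pregrown) are incubated with compound 24 hr at 30 deg C and growth is quantified by BacTiter-Glo.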
# Numbers without * were called inactive; i = inactive; ? = inconclusive; . = no result shown; [ ] = remark or other dose. Shown are actives, neighbours in structure and some others; about 2.1% of the full set was active somewhere. Calls follow the shape of the dose curve; as a rule, active = well fitted curve in the direction sought with a large enough effect; inconclusive = small, poorly fitted or top-dose-only effect, or another doubt; inactive = no such curve, though single readings can be large; an effect the other way counts as inactive or inconclusive. Potency is read from the fitted curve at half-maximal effect.
SMILES,aSyn rescue,FUS yeast rescue,Abeta yeast res,TDP-43 yeast inh
COc1cccc(C(=O)Nc2nnc(-c3cccs3)o2)c1,7%,i,?,0%
c1coc(-c2nnc3sc(C4CCCCC4)nn23)c1,-15%,i,i,18µM*
COc1ccccc1CN(C)C(=O)C1CCCN(c2nc3ccccc3o2)C1 (stereo unspecified),.,i,.,.
CCOC(=O)C1=C(c2ccccc2)NC(N)=NC1c1ccc(OCc2ccc(C(=O)OC)cc2)cc1 (stereo unspecified),-8%,25µM*,i,-15%
COC(=O)c1ccc(CSc2nnc(Nc3ccccc3OC)s2)o1,-8%,i,i,18µM*
CC1Cc2cc(S(=O)(=O)N(C)c3ccc(Br)cc3)ccc2N1C(=O)C1CC1 (stereo unspecified),.,?,i,-5%
CCC(=O)Nc1ccc(NC(=O)CSc2nnnn2-c2ccc3c(c2)OCCO3)cc1,-7%,i,i,-18%
O=C1[C@@H](C2CC2)[C@@H]2c3ccccc3C=NN2[C@@H]2c3ccccc3C=NN12,.,i,.,.
CCOC(=O)C1CCN(S(=O)(=O)c2ccc3[nH]c4c(c3c2)CCCC4)CC1,17%,i,i,?
Oc1ccccc1-c1cc(-c2cccc(F)c2)n[nH]1,2%,i,i,3.2µM*
COc1ccc(C)cc1NC(=O)CSc1nnc(COc2ccc(C)cc2)n1Cc1ccco1,1%,i,i,16µM*
COc1ccc(CC(=O)NC(=S)Nc2cccc(C)c2)cc1,18%,i,i,-6%
COC(=O)c1ccc(S(=O)(=O)N2CCC(NC(=O)CCc3ccccc3)CC2)cc1,.,i,.,.
FC(F)(F)c1ccccc1NC(=S)OCCN1CCCC12CCC(c1ccccc1)CC2 (stereo unspecified),.,i,.,.
Cc1ccc(C(C)NC(=S)NCc2ccc(F)cc2)cc1C (stereo unspecified),9%,i,14µM*,30%
COc1ccc(COc2cccc(C=O)c2)cc1,-24%,i,i,?
Cc1cccc2c(C(=O)N3CCN(c4ccccn4)CC3)cc(-c3cccc(Br)c3)nc12,12%,?,i,18µM*
Cn1nccc1-c1coc2c(C(=O)NCc3ccccc3)cccc12,14%,i,i,3.5µM*
COc1ccc(C(O)c2nc(-c3cccc(C(C)C)c3)cs2)cc1 (stereo unspecified),0%,i,i,35µM*
Cc1ccc(C)c(NC(=O)N2CCc3ccccc3C2)c1,3%,i,i,20µM*
Cc1cccc(N2CCN(C(=O)CCCn3ncn4c(cc5occc54)c3=O)CC2)c1C,.,i,i,16µM*
Cc1cccc(CSCCNC(=O)CSCc2ccc([N+](=O)[O-])cc2)c1,16%,i,i,18µM*
Cc1nc(NC(C)c2ccccc2)c2c3c(sc2n1)CCC3 (stereo unspecified),-10%,i,i,14µM*
CCCCN(CCCN)c1ccc(Br)cn1,0%,.,.,.
COC(=O)c1cc(-c2cccs2)c(=O)n2c1CCC2,.,i,.,.
SMILES,aSyn rescue,FUS yeast rescue,Abeta yeast res,TDP-43 yeast inh
CC(NCCN(C)C)C1CCC2C3CCc4cc(O)ccc4C3CCC12C (stereo unspecified),-1%,.,i,0.32µM*
COc1cc(OC)cc(-c2nnc(SCc3cccnc3)o2)c1,-2%,i,i,?
O=c1[nH]c(=S)[nH]c2c1C(c1ccc(F)cc1)OC(CCC(F)(F)F)C2 (stereo unspecified),-1%,i,i,2%
CC1CCCN(C(=O)c2cc3c(Cl)nc4ccccc4c3s2)C1 (stereo unspecified),.,i,i,20µM*
COc1cc2cc(C(c3nnnn3C(C)(C)C)N3CCc4ccccc43)c(=O)[nH]c2cc1OC (stereo unspecified),10%,28µM*,i,-22%
Cc1c(NS(=O)(=O)c2ccccc2)cc(Cl)c(O)c1C,6%,.,i,10µM*
C[C@H]1[C@@H](NC(=O)C(c2ccccc2)c2ccccc2)CC[C@@]23CCCN2C(=O)CCC[C@@H]13,.,i,.,.
Cc1ccc(S(=O)(=O)CC(=O)Nc2nc(-c3ccccc3)cs2)cc1,12%,i,i,10µM*
C(=Nc1ccc(/C=C/c2ccnc3ccccc23)cc1)c1ccco1,-3%,.,.,.
CN1C(=O)C2(N=c3ccccc3=N2)c2ccccc21,15%,i,i,11µM*
CC(=O)Nn1cnc2c(c1=O)C1(CCCC1)Cc1ccccc1-2,-1%,i,i,2%
Oc1ccc2ccccc2c1CNc1ccc(Br)cn1,1%,i,i,20µM*
CC(C)c1cccc(C2=CC(=O)C[C@H](c3ccc(F)cc3)C2)c1,-10%,i,i,13%
Cc1c(C(=O)NCCc2ccc(Cl)cc2)sc2nc3n(c(=O)c12)CCC3,8%,i,i,?
CCOC(=O)NC(=O)CSc1nc(C)cc(C)c1C#N,2%,i,i,16µM*
CCCNC(=O)Nc1ccc2c(c1)C(=O)N(C)[C@H]1CC[C@@H](CC(=O)OC)O[C@H]1CO2,.,i,.,.
CC1CCN(C(=S)c2ccc(N(C)C)cc2)CC1,-7%,i,13µM*,-13%[1.82 µM]
O=[N+]([O-])c1nn(-c2ccccc2)n(O)c1=NCc1ccc2c(c1)OCO2,4%,i,i,25%
CN=c1sc(C(=O)Nc2ccccc2)c(C)n1C,4%,i,i,-1%
O=C1c2ccccc2C(=O)N1CCc1c(-c2ccccc2)[nH]c2ccccc12,10%,i,i,11µM*
O=C(Nc1ccccc1)OCCc1ccccc1,-20%,i,i,35µM*
CCc1ccccc1NC(=O)c1sc2nc(C)cc(C)c2c1N,0%,i,i,18µM*
O=C(c1cccc([N+](=O)[O-])c1)N1CCN(c2ccc(Cl)cc2)CC1,12%,.,i,?
CC(C)(C)n1nc2c(c1NC(=O)c1ccc(S(=O)(=O)N3CCCC3)cc1)CSC2,2%,16µM*,i,0%
Cc1ccc2nc(-c3ccc(NS(=O)(=O)c4ccc(F)c(F)c4)cc3)sc2c1,-27%,i,i,25µM*
O=C(NCc1ccccc1)c1cc(C2CCCN(C(=O)CCCc3ccccc3)C2)on1 (stereo unspecified),-3%,i,i,35µM*

# Screening results (PubChem)
